From PMC4336329 (PLoS ONE, 2015)
Hit rate of the full screen: of about 310,000 compounds, about 14,000 (4.5%) showed an effect of 50% or more. Effects have a minus sign here. This is one part of a sample in which strong results are shown more often than they occur.

Target: human ether-à-go-go-related gene (hERG) potassium channel (human, UniProt Q12809)
Assay: primary screen, population patch clamp on CHO cells stably expressing hERG; higher = less effect of the substance
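Also: peak tail current of the secondary pulse compared with the same well before compound.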

human ether-à-go-go-related gene (hERG) potassium channel, sequence (Q12809 whole entry, looked up): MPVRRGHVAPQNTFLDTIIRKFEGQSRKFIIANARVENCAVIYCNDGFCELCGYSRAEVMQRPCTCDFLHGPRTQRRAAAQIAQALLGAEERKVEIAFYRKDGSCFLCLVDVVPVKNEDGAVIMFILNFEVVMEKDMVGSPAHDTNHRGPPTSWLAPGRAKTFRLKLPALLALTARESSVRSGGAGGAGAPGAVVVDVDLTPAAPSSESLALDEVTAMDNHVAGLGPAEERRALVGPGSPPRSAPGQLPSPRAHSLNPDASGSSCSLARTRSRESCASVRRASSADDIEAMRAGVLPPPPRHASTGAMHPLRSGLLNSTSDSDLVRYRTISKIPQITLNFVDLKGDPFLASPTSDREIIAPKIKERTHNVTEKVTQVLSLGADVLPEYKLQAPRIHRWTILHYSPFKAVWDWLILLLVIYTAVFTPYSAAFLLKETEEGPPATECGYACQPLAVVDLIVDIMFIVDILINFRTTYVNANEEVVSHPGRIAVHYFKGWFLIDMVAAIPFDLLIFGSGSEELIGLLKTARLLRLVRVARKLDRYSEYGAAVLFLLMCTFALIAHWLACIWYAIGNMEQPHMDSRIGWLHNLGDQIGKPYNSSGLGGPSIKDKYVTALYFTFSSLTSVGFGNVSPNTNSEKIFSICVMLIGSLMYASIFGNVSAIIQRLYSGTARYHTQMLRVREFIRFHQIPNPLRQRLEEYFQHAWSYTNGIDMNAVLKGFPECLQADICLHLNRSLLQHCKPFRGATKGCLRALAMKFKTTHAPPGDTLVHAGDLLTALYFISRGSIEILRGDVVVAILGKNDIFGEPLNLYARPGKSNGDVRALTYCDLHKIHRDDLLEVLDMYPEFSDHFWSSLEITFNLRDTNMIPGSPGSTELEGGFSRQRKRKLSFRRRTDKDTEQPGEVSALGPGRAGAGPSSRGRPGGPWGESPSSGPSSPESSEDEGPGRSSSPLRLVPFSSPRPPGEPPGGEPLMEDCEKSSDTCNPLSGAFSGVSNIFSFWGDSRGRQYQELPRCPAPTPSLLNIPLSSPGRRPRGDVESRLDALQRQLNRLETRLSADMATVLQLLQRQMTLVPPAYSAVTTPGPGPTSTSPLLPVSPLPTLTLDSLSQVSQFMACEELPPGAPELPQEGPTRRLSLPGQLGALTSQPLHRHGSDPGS

| Structure (SMILES) | hERG current change (%, negative = inhibition) at 10uM [%] |
| --- | --- |
| Cc1cc(C)c2c(n1)SCC(=O)N2CC(=O)Nc1cc(F)ccc1F | -7.16 |
| O=C(Nc1nccs1)c1cc2c(s1)-c1ccccc1OC2 | 16.2 |
| COc1ccc(/C=C/CN2CCC(n3nccc3NC(=O)C3CCCC3)CC2)cc1 | -88.6 |
| CN1CC(C(=O)c2ccccc2)C(c2ccccc2)C1 (centres unmarked) | -5.47 |
| CCOC(=O)C1CCN(S(=O)(=O)c2ccc3c(c2)N(C(C)=O)CCO3)CC1 | -67.2 |
| CC(C)Oc1ccc(C(=O)OCC(=O)N2CCCc3ccccc32)cc1 | 6.85 |
| CC(NC(=O)COC(=O)c1cc([N+](=O)[O-])ccc1N1CCOCC1)c1ccc(F)cc1 (centres unmarked) | -56.8 |
| COCCN1C(=O)c2cc(C(=O)Nc3cccc(F)c3)ccc2C1Nc1cccc(F)c1 (centres unmarked) | 7.71 |
| OCCCNc1nc(-c2ccc(Cl)cc2)nc2ccccc12 | -63.1 |
| O=C1Nc2ncccc2OC1CCCl (centres unmarked) | 6.83 |
| CNC(=O)c1cc(S(=O)(=O)N(C)C)ccc1Cl | 5.59 |
| C/C(=N\NC(=O)c1nnn(-c2nonc2N)c1-c1ccc2c(c1)OCO2)c1cccs1 | 5.22 |
| NC(=O)c1ccccc1-c1nc(-c2ccccc2)no1 | -76.5 |
| COC(=O)CCc1sc(NC2CCCCC2)nc1-c1ccc(OC)cc1 | 8.55 |
| COc1ccc(C(=O)Nc2c3c(nn2C(C)(C)C)CS(=O)(=O)C3)cc1OC | 13.1 |
| COc1ccccc1Nc1nn2c(=O)c3ccc(C(=O)N4CCCCC4)cc3nc2s1 | 3.25 |
| Cc1cc(C)c(C(=O)/C=C/c2ccc(C(C)C)cc2)c(=O)[nH]1 | 10 |
| Cc1ccc(N2CCN(CC(O)COc3ccccc3)CC2)cc1 (centres unmarked) | -50.9 |
| COc1ccc(C/C(C)=N/NC(=O)c2ccncc2)cc1 | -7.41 |
| CCOC(=O)c1sc2ncnc(N3CCN(CC)CC3)c2c1C | -63.9 |
| CCc1ccc(-c2nn[nH]n2)cc1 | 4.61 |
| O/N=C/c1cccc[n+]1CCCCCC[n+]1ccccc1/C=N/O.[Br-] | 20.1 |

| Structure (SMILES) | hERG current change (%, negative = inhibition) at 10uM [%] |
| --- | --- |
| COc1ccc(C2=NC(CO)(CO)CO2)cc1 | 19 |
| O=C(NCc1ccccn1)C1CCCN(S(=O)(=O)c2ccccc2)C1 (centres unmarked) | 10.9 |
| O=C(c1ccccc1)n1ccc2ccccc21 | -28 |
| CCOC(=O)C1CCCN(c2cc(=O)n(-c3ccccc3Cl)c(=O)[nH]2)C1 (centres unmarked) | 9.43 |
| COc1cccc(-c2c(C(=O)N/N=C/c3ccoc3)nnn2-c2nonc2N)c1 | -9.92 |
| CCOC(=O)N1CCC(N2Cc3cccc(C(=O)N4CCN(c5cccc(Cl)c5)CC4)c3C2=O)CC1 | -63.7 |
| O=C(CSc1nc(-c2ccc(F)cc2)cs1)N1CCN(C(=O)c2ccco2)CC1 | -57 |
| O=C(NCCc1ccccc1)/C(=C\c1ccc([N+](=O)[O-])cc1)NC(=O)c1ccco1 | -80.7 |
| CCN1CCN(c2nc(-c3ccccc3)c3ccccc3n2)CC1 | -71.2 |
| Cc1cccc(-c2ncc(CN3CCC(CO)(CCCc4ccccc4)CC3)cn2)c1 | -54.1 |
| O=C(CSc1ccc(-c2cccs2)nn1)NCc1ccccc1Cl | -28.7 |
| O=C(NCC(c1cccnc1)N1CCN(c2ccc(F)cc2)CC1)Oc1ccccc1 (centres unmarked) | -26.4 |
| COCCNC(=O)Nc1ccc2nc(-c3ccco3)c(-c3ccco3)nc2c1 | 4.08 |
| COc1ccc(Cl)cc1NC(=O)CN1CCN(S(=O)(=O)N2CCC(C)CC2)CC1 | -32.1 |
| CC(=O)N1CCN(S(=O)(=O)c2ccc3c(c2)OCCO3)CC1 | 10.5 |
| CCOC(=O)C1CCN(C(=O)CSc2ccccc2)CC1 | -20.3 |
| O=C(CCCOc1ccccc1)Nc1ccc(Cl)cn1 | -3.18 |
| COc1ccc([N+](=O)[O-])cc1NC(=O)c1cncc(Br)c1 | -12.2 |
| CC(=O)c1cnc2n(c1=O)CCS2 | 27.8 |
| CCN(CC)C(=O)COc1ccc(-c2nnc(N3CCCCC3)c3ccccc23)cc1 | -25.4 |
| COc1ccccc1-n1cnnc1SCC(=O)c1ccc[nH]1 | -0.89 |
| O=C(NCC(=O)N1CCCCCC1)c1ccc(OC(F)F)cc1 | -11.3 |

| Structure (SMILES) | hERG current change (%, negative = inhibition) at 10uM [%] |
| --- | --- |
| COc1cc(OC)c(OC)cc1CN1CCN(Cc2ccc(SC)cc2)CC1.O=C(O)C(=O)O | -61.5 |
| O=C(CCC1N=C2c3ccccc3N=C(SCC(=O)NCc3ccco3)N2C1=O)NCc1ccco1 (centres unmarked) | 12.7 |
| COc1ccc(N2CCN(C3CC(=O)N(C)C3=O)CC2)cc1 (centres unmarked) | 17.4 |
| CC1=NN(C(N)=S)C(=O)C1N=Nc1ccccc1C(=O)O (centres unmarked) | 22.1 |
| Cc1ccc(Cl)cc1NC(=S)N(CCN(C)C)Cc1cccs1 | -0.292 |
| COC(=O)c1ccc(C2c3c(oc4ccc(Cl)cc4c3=O)C(=O)N2CCN2CCOCC2)cc1 (centres unmarked) | -35.2 |
| CCOC(=O)c1cnc(SCc2nc(N)nc(Nc3ccccc3OC)n2)nc1N | -2.39 |
| CCN(CC(=O)Nc1c(F)cccc1F)C(=O)CCc1nc2ccccc2c(=O)[nH]1 | 8.25 |
| CCOC(=O)C1(CCCc2ccccc2)CCN(C(=O)CSC)CC1 | -24.1 |
| COc1ccc(C(=O)N2CCC(C(=O)Nc3ccc4c(c3)OCCO4)CC2)cc1 | -44.2 |
| Cc1cc2ccccc2n1CCNC(=O)C(C)(C)C | 11.7 |
| CCc1cc2c(s1)N(CC(=O)OC)C(=O)CN=C2c1ccccc1OC | 10.7 |
| CCC(C)NC(=O)CCn1ccc2cc(S(=O)(=O)N3CCCC3)ccc21 (centres unmarked) | 12.3 |
| COc1ccc(C(=O)NCC(=O)OCc2ccc(F)cc2Cl)cc1OC | -1.96 |
| N#CCCn1cc(C(=O)Nc2ccc(F)cc2)c(-c2ccc([N+](=O)[O-])cc2)n1 | -57.1 |
| Cl.OC(c1ccccc1)(C1CCCCC1)C(CN1CCOCC1)c1ccccc1 (centres unmarked) | -12.5 |
| O=C(O)CCCC(=O)Nc1cccc(-c2nc3ccccc3[nH]2)c1 | 34.1 |
| Cc1cc(C)cc(NC(=O)CSc2nc3ccncc3[nH]2)c1 | 8.99 |
| Cc1cc(N2CCCC2)n2nc(C)nc2n1 | -11.8 |
| COc1ccc(CCNCCC(=O)Nc2c(C)cc(C)cc2C)cc1OC.Cl | -13.8 |
| Cc1ccc2c(c1)N(Cc1cccc(C#N)c1)C=NS2(=O)=O | 9.38 |
| N#CC(C#N)=Cc1cnc(N2CCN(c3ccccc3)CC2)s1 | 23 |

| Structure (SMILES) | hERG current change (%, negative = inhibition) at 10uM [%] |
| --- | --- |
| CCN(CC)S(=O)(=O)c1ccc(OC)c(NC(=O)CSc2cc(C)ccc2C)c1 | -13.3 |
| CC[C@H](C)[C@H](NC(=O)OCc1ccccc1)C(=O)OCC(=O)N(C)CC(=O)Nc1ccccc1Cl | -64.5 |
| CCn1ccnc1CN1CCCC(C(=O)c2cc(F)ccc2OC)C1 (centres unmarked) | -33 |
| Clc1cccc(C[n+]2cc(-c3ccccc3)n3c2CCC3)c1.[Br-] | -25.7 |
| CC(=O)N/C(=C\c1ccccc1)C(=O)OCC(=O)c1ccccc1 | 9.41 |
| COC(=O)Cc1c[nH]c2cccc(OCC(O)CN(Cc3ccccc3)C(C)C)c12.O=C(O)c1ccccc1O (centres unmarked) | -63 |
| Cc1ccc2c(c1)C1CN(C)CCC1N2C(=O)c1cn(-c2ccccc2)nc1-c1ccccc1 (centres unmarked) | -65.6 |
| O=C(NCCc1ccccc1F)C1CCC(=O)N(CCCN2CCCC2=O)C1 (centres unmarked) | -7.84 |
| CC(Oc1ccccc1)C(=O)Nc1cccc([N+](=O)[O-])c1 (centres unmarked) | -22 |
| CCOC(=O)C1CCCN(C(=O)c2cnn3c(C(F)F)cc(-c4ccc(C)cc4)nc23)C1 (centres unmarked) | -38.4 |
| O=C(NCCc1cccc(Cl)c1)c1cc([N+](=O)[O-])ccc1Cl | -51 |
| Cc1ccc(N(CC(=O)NC2CCCC2)C(=O)CCC(=O)Nc2nc(C)cs2)cc1 | -11.9 |
| Cc1cc(C(=O)COc2ccccc2[N+](=O)[O-])c(C)n1-c1cccc(S(=O)(=O)N2CCOCC2)c1 | -9.82 |
| Cc1nc(C)c(C(=O)N2CCCC(C(=O)c3ccc(Cl)cc3C)C2)s1 (centres unmarked) | -23 |
| COc1ccc(C2CC(c3ccc(Br)cc3)=NN2C(=O)CN2CCCC2)cc1 (centres unmarked) | -68.1 |
| O=C(O)CSc1nnc(Nc2ccccc2)n1-c1ccccc1 | 18.6 |
| OCCC1CN(Cc2nc3c(s2)CCCC3)CCN1Cc1ccccc1 (centres unmarked) | -22.5 |
| Cc1ccc(OCC(=O)Nc2ccc(CN3CCOCC3)cc2)cc1C | -39.3 |
| Cc1ccc(F)c(NC(=O)c2c(-c3ccccc3)noc2C)c1 | 7.17 |
| CC(=O)NC(Cc1cccc(F)c1)C(=O)NC1CCN(c2nnnn2-c2ccccc2)CC1 (centres unmarked) | -5.71 |
